# Laboratory results as given in the supplement of paper PMC7366291.
# Counter-ions that a name gives are not always drawn. ± gives the standard deviation of the averaged measurements.
# System: Danio rerio Tg(wt1b:EGFP) embryo, pronephros
# Experiment: glomerular width (mean of left and right), fold change vs DMSO control; higher = wider glomerulus
# Settings: 25 µM; exposure: 24-48 hpf
# How it was run: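 Each feature value is a fold change relative to the mean of same-day DMSO-treated embryos. Embryos of the Tg(wt1b:EGFP) zebrafish line, dechorionated, received 25 μM compound in 0.5% DMSO from 24 to 48 hpf at 28.5°C, in HEPES-buffered E3 with 0.003% PTU. Distances and angles were computed by a Fiji macro from 16 manually set reference points on maximum projections of dorsal pronephros images, and values beyond 2 SD of the feature mean were removed.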
row,SMILES,glomerular width
1,CC(C)NC[C@H](O)COc1ccc(CC(N)=O)cc1 [(S)-(-)-Atenolol],0.918 ± 0.067
2,COc1cc(C(=O)NS(=O)(=O)c2ccccc2C)ccc1Cc1cn(C)c2ccc(NC(=O)OC3CCCC3)cc12 [Zafirlukast],0.9694 ± 0.0078
3,CS(=O)(=O)c1ccc([C@@H](O)[C@@H](CF)NC(=O)C(Cl)Cl)cc1 [Florfenicol],1.01 ± 0.083
4,CC(=O)OCC(=O)[C@@]12N=C(C)O[C@@H]1C[C@H]1[C@@H]3CCC4=CC(=O)C=C[C@]4(C)[C@H]3[C@@H](O)C[C@@]12C [Deflazacort],1.06 ± 0.014
5,CCC(C)(C)c1ccc(CC(C)CN2C[C@@H](C)O[C@@H](C)C2)cc1 (some centres not stated) [Amorolfine hydrochloride],0.987 ± 0.017
6,O=C(O)CN(CCN(CC(=O)O)CC(=O)O)CCN(CC(=O)O)CC(=O)O [Pentetic acid],0.98 ± 0.017
7,CC(=O)Nc1nnc(S(N)(=O)=O)s1 [Acetazolamide],0.973 ± 0.029
8,CN(C(=O)CN(CCO)CC(=O)N(C)C(C)(C)Cc1ccccc1)C(C)(C)Cc1ccccc1 [Oxethazaine],1.1 ± 0.017
9,CN(C)CCC(c1ccc(Br)cc1)c1ccccn1 (configuration not stated) [Brompheniramine maleate],1.04 ± 0.065
10,CC(C)c1nc(CN(C)C(=O)N[C@H](C(=O)N[C@@H](Cc2ccccc2)C[C@H](O)[C@H](Cc2ccccc2)NC(=O)OCc2cncs2)C(C)C)cs1 [Ritonavir],0.961 ± 0.094
11,NC(=O)c1ncn([C@@H]2O[C@H](CO)[C@@H](O)[C@H]2O)n1 [Ribavirin],0.965 ± 0.025
12,CN1CCN2c3ncccc3Cc3ccccc3C2C1 (configuration not stated) [Mirtazapine],0.98 ± 0.037
13,NC(=O)N/N=C/c1ccc([N+](=O)[O-])o1 [Nitrofural],1.02 ± 0.047
14,O=C(O)c1cc(=O)c2c(OCC(O)COc3cccc4oc(C(=O)O)cc(=O)c34)cccc2o1 [Cromolyn disodium salt],1.08 ± 0.011
15,O=C(CCCN1CCN(c2ccccn2)CC1)c1ccc(F)cc1 [Azaperone],0.925 ± 0.039
16,CCCCNc1ccc(C(=O)OCCOCCOCCOCCOCCOCCOCCOCCOCCOC)cc1 [Benzonatate],0.897 ± 0.012

row,SMILES,glomerular width
1,CCCc1ncc(C[n+]2ccccc2C)c(N)n1 [Amprolium hydrochloride],0.936 ± 0.042
2,CC(C)NC(=N)NC(=N)Nc1ccc(Cl)cc1 [Proguanil hydrochloride],0.978 ± 0.0098
3,CO[C@H]1/C=C/O[C@@]2(C)Oc3c(C)c(O)c4c(O)c(c(/C=N/N5CCN(C6CCCC6)CC5)c(O)c4c3C2=O)NC(=O)/C(C)=C\C=C\[C@H](C)[C@H](O)[C@@H](C)[C@@H](O)[C@@H](C)[C@H](OC(C)=O)[C@@H]1C [Rifapentine],0.985 ± 0.066
4,NCC[C@H](O)C(=O)N[C@@H]1C[C@H](N)[C@@H](O[C@H]2O[C@H](CN)[C@@H](O)[C@H](O)[C@H]2O)[C@H](O)[C@H]1O[C@H]1O[C@H](CO)[C@@H](O)[C@H](N)[C@H]1O [Amikacin hydrate],1.02 ± 0.028
5,CNCCC(Oc1ccccc1OC)c1ccccc1 (configuration not stated) [Nisoxetine hydrochloride],0.94 ± 0.013
6,N[C@@H]1CCCCN(c2c(F)cc3c(=O)c(C(=O)O)cn(C4CC4)c3c2Cl)C1 [Besifloxacin hydrochloride],1.02 ± 0.033
7,Cn1c(=O)c2c(ncn2C)n(C)c1=O [Caffeine],0.921 ± 0.018
8,O=c1[nH]cnc2c1ncn2[C@H]1CC[C@@H](CO)O1 [Didanosine],1.06 ± 0.052
9,O=C(O)Cc1ccccc1Nc1c(Cl)cccc1Cl [Diclofenac sodium],0.492 ± 0.031
10,COc1ccc2cc(CCC(C)=O)ccc2c1 [Nabumetone],1 ± 0.011
11,Cc1ncc([N+](=O)[O-])n1CCO [Metronidazole],0.928 ± 0.084
12,CN(C)CCC=C1c2ccccc2C=Cc2ccccc21 [Cyclobenzaprine hydrochloride],0.977 ± 0.043
13,CCN(CC)CCOC(=O)C(c1ccccc1)c1ccccc1 [Adiphenine hydrochloride],0.979 ± 0.026
14,Nc1nc(=O)c2c([nH]1)NC[C@@H](CNc1ccc(C(=O)N[C@@H](CCC(=O)O)C(=O)O)cc1)N2C=O [Folinic acid calcium salt],1.01 ± 0.016
15,NC(=O)N1c2ccccc2CC(=O)c2ccccc21 [Oxcarbazepine],1 ± 0.035
16,CC(=O)OCC(=O)[C@@]12OC3(CCCC3)O[C@@H]1C[C@H]1[C@@H]3CCC4=CC(=O)C=C[C@]4(C)[C@@]3(F)[C@@H](O)C[C@@]12C [Amcinonide],1.22 ± 0.14
